aSyn rescue = alpha-synuclein toxicity inhibition in yeast | hit rate 0.14% among 370,000 | Yeast expressing alpha-synuclein, growth rescue, BacTiter-Glo, 24 h | Potency, µM (titrated, usually from 46.1 µM), without a hit: top-dose growth rescue (activation), actives largely listed as activators; also: % of control where 0% means no effect; nearly all actives have a fitted effect of over 65% in size
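Galactose-induced alpha-syn yeast (OD600=0.02, raffinose-pregrown) + pinned cpd, 24 hr, 30 deg C; growth by BacTiter-Glo luminescence. Growth restoration scores as activation.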
Abeta rescue = A-beta toxicity reversal in yeast. hit rate 0.063% among 410,000. AID 1347071. Potency, µM (highest dose often 46.1 µM), actives largely listed as activators. yeast expressing A-beta42, growth rescue, OD600, 48 h; response scale: 0% DMSO, 100% iron-clioquinol control; also: nearly all actives have a fitted effect of over 55% in size
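Yeast growth medium received pinned compounds, then yeast cells expressing toxic A-beta were added; plates incubated at 30 C for 48 hr. Growth read as absorbance at 600 nm, normalized to DMSO and equimolar FeCl3 plus clioquinol controls.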
FUS yeast rescue = rescues growth of FUS-expressing yeast; AID 1347120; S. cerevisiae FUS-expressing, growth rescue, OD600, 24 h; hit rate 0.24% among 390,000; Potency, µM (top dose mostly 76.6 µM), hits mostly activators;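 also: plate controls were DMSO vehicle for no effect and reference control for full effect; nearly all actives have a fitted effect of over 55% in size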
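S. cerevisiae expressing FUS from galactose induction served as the toxicity model. Growth after 24hr at 30C, read as absorbance at 600 nm, indicates suppression of toxicity; compounds dosed at several concentrations.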
Mito fusion act = blocks mitochondrial division or promotes mitochondrial fusion; AID 485298; hit rate 0.23% among 320,000; Potency, µM (highest dose often 46.1 µM), without a hit: at the highest dose growth rescue (activation), hits mostly activators; S. cerevisiae fusion-defective mutant growth rescue, CellTiterGlo 48 h; also: % of control where 0% means no effect; nearly all actives have a fitted effect of over 45% in size
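Growth-rescue viability read-out: after 48 h at the non-permissive 37C in glycerol/ethanol YPEG, yeast mitochondrial fusion mutants are measured by CellTiterGlo luminescence; compounds (23 nl pinned per well) restoring growth score as division inhibitors or fusion activators.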
TDP-43 yeast inh = rescues yeast growth from TDP-43 toxicity; AID 652104; Potency, µM (top dose mostly 46.1 µM), for the others: top-dose growth rescue (activation), most hits filed as activators; hit rate 1.8% among 410,000; TDP-43 expressing yeast growth rescue, BacTiter-Glo, 24 h; also: % of control where 0% means no effect; nearly all actives have a fitted effect of over 50% in size
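Readout is BacTiter-Glo luminescence of cell growth, so inhibitors register as activators. TDP-43-expressing yeast at OD600=0.02 in galactose medium, after raffinose pregrowth to mid-log, were incubated with compound for 24 hr at 30 deg C.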
* = called active by the depositor; i = inactive; ? = inconclusive; . = not tested or not shown; ! = a repeat was not active; [ ] = dose if it differs, or a comment. Hits are enriched below; roughly 2.2% of the tested compounds scored in any of these assays. Calls follow the shape of the dose curve; as a rule, active = well fitted curve in the direction sought with a large enough effect; inconclusive = small, poorly fitted or top-dose-only effect, or another doubt; inactive = no such curve, though single readings can be large; an effect the other way counts as inactive or inconclusive. Potency is read from the fitted curve at half-maximal effect.

SMILES | aSyn rescue | Abeta rescue | FUS yeast rescue | Mito fusion act | TDP-43 yeast inh
COc1ccc2c(c1)CN1CN(Cc3ccc(F)cc3)S(=O)(=O)CC21 (stereo not drawn) | . | . | i | . | .
O=C(OCn1ncc(Br)c(Br)c1=O)c1ccccc1Cl | -7% | i | i | -11% | 6.3µM*
CC(=O)N1CCC2(CC1)OC(=O)C(C)=C2C(=O)Nc1ccccc1C(F)(F)F | . | i | i | . | 6%
COc1ccc(CNC(=O)c2c(C)oc3c2C(=O)c2ccccc2C3=O)cc1 | 3% | i | i | -8% | ?
Cc1ccc(S(=O)(=O)Nc2c(C)cc([N+](=O)[O-])cc2C)cc1 | 18% | i | . | . | 14µM*
O=C(Nc1nnc(-c2cccnc2)s1)c1cnc2ccccc2c1 | . | . | i | . | .
Cc1ccc(C)c(NC(=O)CSc2nccn2-c2cccc(C)c2C)c1 | . | i | i | . | ?
O=C(NCCc1csc2nc(-c3ccccc3F)nn12)c1ccccc1C(F)(F)F | . | i | i | . | 18µM*
CC(C)[C@@H]1Cc2[nH][nH]c(=O)c2[C@H](c2ccc(F)cc2)O1 | -9% | i | i | . | 11µM*
Cc1ccc(S(=O)(=O)NCCc2csc(-c3ccc(Cl)cc3)n2)cc1 | . | ? | i | . | 20µM*
Cc1oc(-c2ccccc2)nc1CNC(=O)Nc1ccccc1 | . | i | i | . | 0%
Cc1nc(-n2nc(C)c(Cc3ccc4c(c3)OCO4)c2C)sc1C(=O)Nc1cccc(Cl)c1 | . | i | i | . | 1%
Cc1ccc(-c2ccccc2)n1-c1cccc(C(=O)O)c1 | -11% | i | i | -2% | 35µM*
Cc1cccc2sc(NNC(=O)c3ccc(S(=O)(=O)N4CCCC(C)C4)cc3)nc12 (stereo not drawn) | 11% | i | ? | -10% | 5.6µM*
COc1ccc(S(=O)(=O)n2oc(=O)cc2-c2ccccc2)cc1OC | ? | i | i | -2% | 14µM*
O=C(COc1ccc(F)cc1Cl)Nc1cccc(S(=O)(=O)N2CCCC2)c1 | -2% | i | i | -6% | 35µM*
COc1ccc([N+](=O)[O-])cc1NC(=O)C(C)Sc1ccc(C)cc1 (stereo not drawn) | 9% | i | . | 23% | 13µM*
Cc1ccc(C)c(N2CCN(S(=O)(=O)c3cc(C(=O)Nc4ccccc4C(F)(F)F)ccc3F)CC2)c1 | . | 4µM* | i | . | ?
COc1ccc(NC(=O)COc2ccccc2C(=O)Nc2ccccc2)cc1 | -7% | . | . | . | .
O=c1[nH]c(SCc2c(F)cccc2Cl)nc2c1CCCC2 | . | i | i | . | 18%
Cc1ccc(S(=O)(=O)NCc2ccc3c(c2)OCO3)cc1C | -20% | i | i | 3% | 18µM*
CC(=O)N1CCc2c(sc(NC(=O)CSc3ccccc3)c2-c2nc3ccccc3s2)C1 | 4µM* | i | ? | . | 23%
COc1ccc(NC(=O)N2c3ccc(OC)cc3C(C)=CC2(C)C)cc1 | 0% | i | i | . | -4%
Oc1ccccc1C=NNC(=S)NC1CC2C=CC1C2 (stereo not drawn) | ? | ? | i | . | 13µM*
C[C@@H](CN1CCC(Cc2ccccc2)CC1)[C@@H](O)c1ccc(O)cc1 | 4% | i | i | 23µM*! | -12%
SMILES | aSyn rescue | Abeta rescue | FUS yeast rescue | Mito fusion act | TDP-43 yeast inh
N/C(=N\OC(=O)CCC1CCCCC1)c1ccc([N+](=O)[O-])cc1 | -6% | i | . | -5% | 20µM*
O=C1Cc2c([nH]c3ccc(Br)cc23)-c2ccccc2N1 | -17% | i | . | 7.3µM* | -7%
COc1ccccc1N1CCN(S(=O)(=O)c2cc(C(=O)Nc3ccc(Oc4ccccc4)cc3)ccc2F)CC1 | . | i | i | . | 9%
Cc1ccc(-c2cc(C(=O)N(Cc3ccc(C(C)(C)C)cc3)Cc3ccco3)no2)cc1 | . | i | i | . | -11%
O=C(COc1ccccc1Cl)Nc1cccc(S(=O)(=O)N2CCCC2)c1 | 13% | i | i | -7% | 18µM*
CCOc1ccc(C(=O)c2nc3c(n2O)CCCCC3)cc1 | -5% | i | i | 1% | 4%
COc1ccc(C)c2sc(N3CCN(C(=O)c4cccc(F)c4)CC3)nc12 | . | i | i | . | 19%
CCc1ccc(C(=O)c2cn(CC(=O)Nc3ccc(F)cc3)c3ccc(F)cc3c2=O)cc1 | . | i | i | . | 18%
Cc1ccc(C(=O)N2CCC(C(=O)c3c(C)cc(C)cc3C)CC2)cc1 | 2% | i | ? | 20% | 18µM*
O=C1CN(C(=O)COc2ccc(Cl)cc2)C(c2ccccc2)c2cc(Br)ccc2N1 (stereo not drawn) | . | i | i | . | ?
O=C1CSC2(C(=O)N(Cc3cccc(F)c3)c3ccccc32)N1c1cccc(C(F)(F)F)c1 (stereo not drawn) | ? | i | i | . | 22µM*
COc1ccc(C2=CC(c3ccc(OC)c(OC)c3)NC(=S)N2)cc1 (stereo not drawn) | 4% | ? | i | -7% | 4%
Cc1nc(-c2ccccc2)sc1CCNC(=O)c1ccco1 | -14% | i | i | . | 18µM*
C=CCCC(=O)N[C@H]1CC[C@@]23CCCN2C(=O)CCC[C@H]3[C@H]1CCC | . | . | i | . | .
Cc1c(C(=O)O)cccc1-c1ccc(/C=N/n2cnnc2)o1 | 4% | i | i | 6% | -2%
COc1ccc(-c2c(C)nn3c(C)cc(C)nc23)cc1 | -6% | i | i | 3% | 14µM*
NS(=O)(=O)Nc1cccc2cccnc12 | -2% | . | . | . | .
COc1cc(F)ccc1-c1cc(C(=O)NCc2cccs2)[nH]n1 | 6% | i | i | . | 23%
O=C(Nc1ccsc1C(=O)O)c1cccc(Oc2ccccc2)c1 | 5% | i | i | 29% | -1%
CCOC(=O)/C=C/C(=O)OCC(=O)Nc1ccc([N+](=O)[O-])cc1 | -21% | . | i | -10% | 14µM*
CC1Cc2ccccc2N1C(=S)NC(=O)C1(C)CC1(Cl)Cl (stereo not drawn) | -6% | 13µM* | i | 3% | ?
CCOc1ccccc1NC(=O)N1CC(CC)Oc2ccccc21 (stereo not drawn) | . | i | i | . | 3%
CN(/N=C/c1ccc([N+](=O)[O-])o1)c1ccccc1 | 6% | i | i | -4% | 14µM*
CCOC(=O)c1c(C=O)c(C)n(Cc2ccc(Cl)cc2)c1C | 9% | i | i | ? | 35µM*
O=C(NCCc1csc(-c2ccccc2)n1)c1ccco1 | 6% | i | i | 6% | ?
Cc1cc2n(n1)C(c1cn(-c3ccccc3)nc1C)Nc1c(C)cccc1-2 (stereo not drawn) | . | i | i | 6% | ?
Cc1ccc(N2C(=O)CS(=O)(=O)C23C(=O)N(Cc2cccc(F)c2)c2ccccc23)cc1Cl (stereo not drawn) | . | i | i | . | ?
CCN(Cc1ccccc1)C(=O)c1oc2ccc(S(=O)(=O)N3CCOCC3)cc2c1C | 10% | i | i | 10µM* | 16%
Cc1ccc(NC(=O)c2cc(-c3ccc(C)o3)nc3ccccc23)cc1 | 28% | i | ? | 7% | ?

Screening data deposited in PubChem BioAssay by National Center for Advancing Translational Sciences (NCATS).
